Pf growth 48h – P. falciparum growth inhibition at 48 hours (one generation) | P. falciparum luciferase growth in erythrocytes, 48 h | Potency, µM (doses to about 28.7 µM), usual class: inhibitors | 310,000 compounds, 5.9% hits | AID 504832
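Parasite viability was followed by luminescence of a genomically integrated firefly luciferase. Cultures held 0.1% parasitemia at 2% hematocrit (final), incubated under 5% CO2 at 37 C.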
SARS PLpro yeast – blocks SARS-CoV papain-like protease in a yeast assay; 330,000 compounds, 0.19% hits; S. cerevisiae expressing SARS-CoV PLpro, growth rescue; Potency, µM (top dose mostly 32.9 µM), most hits filed as activators; AID 485353; calls by dose curve; note: nearly all actives have a fitted effect of over 55% in size
Pf growth 96h – P. falciparum growth inhibition at 96 hours; P. falciparum luciferase reporter growth, 96 h; Potency, µM (highest dose often 28.7 µM), actives largely listed as inhibitors; 320,000 compounds, 6.9% hits; AID 504834
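Cell-based qHTS: luciferase-tagged P. falciparum in erythrocytes (2% hematocrit, 0.05% parasitemia final) incubated with compounds for 96 hours, 37 C, 5% CO2; luciferase detection reagent then added and luminescence measured.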
Sm TGR inh – blocks Schistosoma mansoni thioredoxin glutathione reductase; Q962Y6; purified TGR, DTNB reduction, TNB absorbance 405 nm; Potency, µM (titrated, usually from 114 µM), usual class: inhibitors; 360,000 compounds, 3% hits; AID 485364; note: nearly all actives have a fitted effect of over 60% in size
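TGR 20 nM + NADPH 100 uM (dispensed conc.), cpd preinc 15 min RT; start with NADPH (500 uM addition) then DTNB (15 mM addition). Kinetic TNB absorbance, 405 nm filter. Four-parameter Hill fit across titration.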
Of the large screens only hits and unclear results are named; the others gave an inactive call. A selection: hits, their analogues and other compounds. The true share with any hit is near 12%. Unless noted, calls come from the whole dose curve; as a rule, active = well fitted curve in the direction sought with a large enough effect; inconclusive = small, poorly fitted or top-dose-only effect, or another doubt; inactive = no such curve, though single readings can be large; an effect the other way counts as inactive or inconclusive.

CC(C)(C)NC(=O)CSc1nc2cccnc2n1C1CCCCC1	Pf growth 48h inconclusive
CN(Cc1cn(C)c2ccccc12)C(=S)Nc1cc(F)cc(F)c1	Pf growth 48h 12µM
O=C(NCCCN1CCCCCC1)c1cc2c(=O)oc3ccccc3c2s1	Pf growth 48h 2.94µM, Sm TGR inh 50.1µM
O=S(=O)(NC(=S)NC1CCCCC1)c1cccs1	Sm TGR inh 25.1µM
CCc1cc(-c2n[nH]c(C)c2-c2nc3ccccc3n2C)c(O)cc1O	Pf growth 48h inconclusive, Pf growth 96h 13.1µM
Cn1ncc2c(NCc3cccc(Cl)c3)ncnc21	none (no result: Pf growth 48h, SARS PLpro yeast, Pf growth 96h)
CCCN1C(=O)SC(CC(=O)Nc2ccc(C)cc2)C1=O (stereo unspecified)	SARS PLpro yeast 11µM, Pf growth 96h inconclusive
COc1ccc(-n2c(CN3CCN(Cc4ccccc4)CC3)nc3ccc([N+](=O)[O-])cc3c2=O)c(OC)c1	Pf growth 48h inconclusive, Pf growth 96h inconclusive
Cc1cc(NC(=O)c2cccnc2)ccc1Br	none
O=C(CSc1nnc(CCCN2C(=O)c3cccc4cccc(c34)C2=O)n1-c1ccccc1)N1CCCCC1	Pf growth 48h 11.7µM, Pf growth 96h inconclusive
CC(C)Cc1nc(Nc2ccccc2C#N)c2nnn(Cc3ccccc3)c2n1	Pf growth 48h inconclusive, Pf growth 96h inconclusive
C=CCN1C(=Nc2cccnc2)SCC1(O)c1ccc(C)cc1 (stereo unspecified)	Pf growth 48h 3.29µM
Cc1cccc(C)c1NC(=O)CN(C)C(=O)CC1CC2CCC1C2 (stereo unspecified)	none
COc1ccc(C(=O)NCc2ccccc2OC)cc1	Pf growth 48h inconclusive, Pf growth 96h 5.22µM
Cc1ccc(S(=O)(=O)NCC(=O)N(CC(=O)NC2CCCC2)CC2CCCO2)cc1 (stereo unspecified)	none
CCOC(=O)C1CCN(C(=O)Cn2ncc3c4ccccc4n(Cc4ccccc4F)c3c2=O)CC1	none (no result: Pf growth 48h, SARS PLpro yeast, Pf growth 96h)
COc1ccc(C(=O)NCCC2=CCCCC2)cc1S(=O)(=O)N1CCOCC1	Pf growth 48h inconclusive, Pf growth 96h inconclusive
Cc1ccc(-c2nc3ccccn3c2Nc2ccc3c(c2)OCCO3)o1	none (no result: Pf growth 48h, SARS PLpro yeast, Pf growth 96h)
COc1cc(CC(=O)OCC(=O)c2ccc[nH]2)cc(OC)c1OC	none (no result: Pf growth 48h, Pf growth 96h, Sm TGR inh)
Cc1ccc(C)c(N2CCN(CCCNC(=O)Cn3cccc3C(=O)c3ccccc3C)CC2)c1	Pf growth 48h inconclusive
CCOc1ccc(NS(=O)(=O)c2ccc(C(=O)NCC(c3ccc(OC)cc3)N3CCCC3)cc2)cc1 (stereo unspecified)	Pf growth 48h 13µM, Pf growth 96h 13µM
CC[n+]1ccccc1/C=C/c1ccc(N(C)C)cc1	Pf growth 48h 2.9µM
CCc1ccc(C2NC(=O)c3[nH]nc(-c4cccc(OC)c4)c32)cc1 (stereo unspecified)	none (no result: Pf growth 48h, SARS PLpro yeast, Pf growth 96h)
Cc1sc2nc(CN3CCOCC3)nc(N3CCOCC3)c2c1C	Pf growth 96h inconclusive (no result: Pf growth 48h)
COc1ccc(C2CC(=O)N(C)c3ccccc3S2)cc1 (stereo unspecified)	none
CC(NC(=O)CSc1nnnn1C1CC1)c1ccccc1Br (stereo unspecified)	none (no result: Pf growth 48h, Pf growth 96h, Sm TGR inh)
CCCc1nc2ccccc2n2c(-c3ccc(C)cc3)c3c(=O)n(C)c(=O)n(C)c3c12	none (no result: Pf growth 48h, SARS PLpro yeast, Pf growth 96h)
CCn1c(SCC(=O)NCc2ccco2)nc2ccccc2c1=O	Sm TGR inh 44.7µM
CCOC(=O)C1=C(C)NC2=C(C(=O)C(C(=O)OCC)C(c3ccc(OC)cc3)C2)C1c1ccccn1 (stereo unspecified)	Pf growth 48h inconclusive
Oc1ccc(O)c(Cc2nc3ccccc3[nH]2)c1	Pf growth 48h inconclusive, Sm TGR inh 6.3µM
COc1ccc(CCNC(=O)CCc2c(C)c3ccc(O)c(C)c3oc2=O)cc1	none (no result: Pf growth 48h, SARS PLpro yeast, Pf growth 96h)
COc1ccc(Cn2ccc3nc(C)c(C(=O)NCc4ccc(SC)cc4)cc3c2=O)cc1	none (no result: Pf growth 48h, SARS PLpro yeast, Pf growth 96h)
Fc1ccc2[nH]c3c(NCCN4CCOCC4)ncnc3c2c1	Pf growth 48h 3.3µM, Pf growth 96h 4.1µM
CSc1ccccc1NC(=O)CN(C)CC(=O)c1c(C)[nH]c2ccccc12	Pf growth 48h 4.1µM, Pf growth 96h inconclusive, Sm TGR inh inconclusive
O=c1cc(CSc2ccccc2)[nH]c2ccc(F)cc12	none (no result: Pf growth 48h, SARS PLpro yeast, Pf growth 96h)
O=C(Cc1ccc(Cl)cc1)NCCS(=O)c1ccc(Cl)cc1 (stereo unspecified)	Pf growth 96h 1.17µM
Clc1cccc(CSc2nc3ccncc3[nH]2)c1	Pf growth 96h inconclusive (no result: Pf growth 48h)
O=C(NCc1ccccc1)c1noc2c1CCCCC2	Pf growth 96h 9.3µM
COc1ccc(-c2nc(CSCC(=O)NC3CC3)c(C)o2)cc1OC	none
CC1CN(C(=O)CSc2nnc(-c3ccccc3)o2)CC(C)O1 (stereo unspecified)	none
N=C1c2ccccc2CN1c1ccc(N2CCOCC2)c(S(=O)(=O)Nc2ccc(Cl)cc2)c1	Pf growth 48h inconclusive, Pf growth 96h 9.3µM
O=C(COc1ccc(Cl)cc1)N(Cc1ccccc1)c1ccccn1	Pf growth 96h inconclusive
CC(OC(=O)Cc1ccccc1[N+](=O)[O-])C(=O)NC(=O)NC1CCCCC1 (stereo unspecified)	none
O=C(/C=C/c1ccco1)OCc1nnc(-c2ccccc2)o1	Sm TGR inh 14.1µM
N#CC1=C(N)Oc2cc(N)ccc2C1c1ccsc1 (stereo unspecified)	Pf growth 96h 10µM
Cc1ccc(C(=O)N(CC(=O)NC2CCCC2)c2ccccc2Cl)s1	none
O=C(CCC(=O)Nc1ccc(F)cc1)N/N=C/c1cccc(Br)c1	none
CCOc1ccc(S(=O)(=O)N2CCN(C(=O)c3ccccc3Cc3ccccc3)CC2)cc1	Pf growth 48h inconclusive, Pf growth 96h inconclusive
CCn1c(CCn2c3ccccc3c3ccccc32)n[nH]c1=S	Pf growth 48h inconclusive, Pf growth 96h inconclusive
CC1SC(c2ccccc2)N(CC(O)c2ccc([N+](=O)[O-])cc2)C1=O (stereo unspecified)	Pf growth 48h 11.7µM
CNC(=S)N(Cc1cc2cc(C)ccc2n2nnnc12)CC(C)(C)CN(C)C	Pf growth 48h inconclusive, Pf growth 96h 5.9µM
COc1ccc(C(=O)/C=C/C(=O)N(CC(=O)NC2CCCCC2)CC2CCCO2)c(O)c1 (stereo unspecified)	Pf growth 48h inconclusive, Sm TGR inh 1.3µM
Cc1cc(OC(=O)c2cccc(Cl)c2)c([N+](=O)[O-])c(=O)[nH]1	none
CN(Cc1ccccc1)C(=O)c1ncn(C)c1C(=O)N(C)Cc1ccccc1	Sm TGR inh 20µM
CC[C@]1(c2ccccc2C)ON(c2ccccc2C(F)(F)F)C1=O	Pf growth 48h 2.62µM, Pf growth 96h inconclusive, Sm TGR inh 56.2µM
COc1ccc(CC(=O)O/N=C(\N)Cc2cccc3ccccc23)cc1OC	Pf growth 48h 10.4µM
COc1ccccc1CC1(C)NC(=O)N(CC(=O)N2CC(C)OC(C)C2)C1=O (stereo unspecified)	Pf growth 96h 0.52µM
CCCN(Cc1nnc(-c2ccccc2Cl)o1)C(=O)c1oc2ccccc2c1C	Pf growth 48h 9.28µM, Pf growth 96h 9.28µM (no result: SARS PLpro yeast)
COc1cc(NC(=O)c2cc(Cl)ccc2Cl)ccc1-c1cc2ccccc2oc1=O	Pf growth 48h inconclusive, Pf growth 96h 11.7µM
COC(=O)N/N=C(C)\C=C\c1ccco1	Pf growth 96h inconclusive, Sm TGR inh 45µM
COc1cc(/C=N/NC(=O)c2ccccn2)ccc1OC(=O)c1ccccc1Br	Pf growth 96h 2.1µM
CCOC(=O)c1c(C)oc2c1c(C(c1ccccc1)N1CCOCC1)c(O)c1ccccc12 (stereo unspecified)	Pf growth 96h inconclusive, Sm TGR inh 10µM (no result: Pf growth 48h)
C=CCSc1nnc(-c2cnn(-c3ccccc3)c2-n2cccc2)n1C	Pf growth 96h inconclusive (no result: Pf growth 48h)

Screening data deposited in PubChem BioAssay by National Center for Advancing Translational Sciences (NCATS).
